The whole screen tested about 1,200 compounds, of which about 170 (14%) were called active. The rule behind the calls is not given here. Not all results are given here. Results with a measured potency or affinity are listed apart.
Assay: twin-arginine translocation blockade, bacterial reporter – cherry-pick, set 2, plate reader, dose response (AID 504941)
Conditions: E. coli Tat transport reporter; series mostly up to 38 µM

outcome, inactive:
Cc1onc(C(=O)NCc2ccc(F)cc2)c1[N+](=O)[O-], O=C(CCC1CCCCC1)NCCN1CCOCC1, COCCCN=C(c1ccco1)n1c(=S)nc(-c2ccco2)n(CCCOC)c1=S, O=C(CN1CCC(c2nc3ccccc3s2)CC1)NCc1cccs1, O=C(Nc1ccc(C(=O)O)cc1)/C(=C\C=C\c1ccccc1)NC(=O)c1ccccc1Br, O=C(Nc1cc(S(=O)(=O)N2CCOCC2)ccc1N1CCCC1)c1ccc(Cl)cc1, Cc1cc(Oc2nc3c(C)cccn3c(=O)c2/C=C(\C#N)S(=O)(=O)c2ccc(Cl)cc2)ccc1Cl, CCOC(=O)C1=C(C)Nc2ncnn2C1c1cc(Br)ccc1F (stereo not drawn), Cc1ccn(C(=O)c2ccc(NC(=O)C3CC3)cc2)n1, COc1ccc(NC(=O)C2CCN(Cc3cnn(-c4ccccc4)c3-n3cccc3)CC2)cc1OC, O=C(CSc1cccc2cccnc12)N/N=C/c1ccncc1, Clc1ccccc1CSc1nnc(-c2cccnc2)n1Cc1ccco1, CCN(CC)CC(=O)Nc1ccc(C)cc1C(=O)c1ccccc1, COc1ccccc1NC(=O)NCCCCc1ccccc1, COc1ccc(CCNCC(O)COc2c(C)cccc2C)cc1OC (stereo not drawn), COCCNc1nc(N)c([N+](=O)[O-])c(NCC2CCCO2)n1 (stereo not drawn), CCOC(=O)c1sc(-c2ccccc2)cc1NC(=O)Nc1ccc([N+](=O)[O-])cc1, O=C1c2cccc3cccc(c23)C(=O)N1CC1CCN(CC(O)COc2ccc3ccccc3c2)CC1 (stereo not drawn), COC(=O)COc1cccc(NC(=O)c2cccc(C)c2)c1, Cc1cccc(OCC(O)Cn2c(=N)n(CCN3CCOCC3)c3ccccc32)c1 (stereo not drawn), CCCc1[nH]nc2c1C(c1ccc(OC(=O)c3ccco3)cc1)C(C#N)=C(N)O2 (stereo not drawn), O=C1c2ccccc2NC(c2ccc(Cl)cc2Cl)N1O (stereo not drawn), CCOc1cc(/C=N/NC(=O)C(=O)NCc2cccnc2)ccc1O, S=c1[nH]nc(-c2cccnc2)n1C1CCCCC1, O=S(=O)(NC1CCCCC1)c1ccc(Cl)s1, CCC(C)OC1OC(CO)C(O)C(O)C1NC(C)=O (stereo not drawn), C[C@@H]1C(c2ccc(F)cc2)=NN(c2ccccc2)[C@H]1C(=O)N1CCOC1=O, CCN(CC)S(=O)(=O)N1CCC(C(=O)NC2CCCC2)CC1, O=C(Nc1ccccc1F)C1CCN(C(=O)Cc2ccccc2)CC1, CCOc1cc(C(=O)N2CCCN(C)CC2)cc(OCC)c1OCC, COC(=O)c1sc(NC(=O)CSc2nnnn2-c2ccc(C)cc2C)nc1C, CN1CC(c2ccccc2Cl)C2(COc3ccccc3C2=O)C12C(=O)Nc1ccccc12 (stereo not drawn), CC1(C)c2ccccc2N2CC(=O)NC21/C=C/c1ccco1 (stereo not drawn), CCc1ccc(C(=O)Nc2ccc(S(=O)(=O)Nc3nc(C)cc(C)n3)cc2)o1, Cc1ccc2nc(C(=O)O)c(C(=O)O)nc2c1, O=C(Cn1c(=O)oc2cc(S(=O)(=O)N3CCc4ccccc43)ccc21)N1CCCCC1, O=C(Cn1nnc(-c2ccccc2)n1)N/N=C/c1cccc([N+](=O)[O-])c1O, COc1ccccc1N(CC(=O)NC1CCCC1)C(=O)c1csnn1, Cc1cc(=O)oc2cc(OCC(=O)OCC(=O)N3CCc4ccccc43)ccc12, CCCCCCc1ccc(N2C[C@H](Cc3ccccc3)[C@@H](CC(=O)NCc3ccc(OC)cc3)C2=O)cc1, CCCOc1cc(C)c(S(=O)(=O)N2CCN(C)CC2)cc1C, COc1ccc(OC)c(S(=O)(=O)NCCc2ccccc2)c1, COc1ccc(S(=O)(=O)NCc2ccco2)c2ccccc12, COC(=O)C1=CN(C(C)C)C=C(C(=O)OC)C1c1cccc(OC)c1, COc1ccc(N2C(=O)C3C4C=CC(C4)C3C2=O)nn1 (stereo not drawn), CCNC(=O)c1ccc(NS(=O)(=O)c2ccccc2)cc1, Cc1ccc(-c2cc(C(=O)OCC(=O)N(C)c3c(N)n(Cc4ccccc4)c(=O)[nH]c3=O)c3ccccc3n2)o1, N#CC1=C2SCC(O)(c3ccccc3)N2C(=O)CC1c1ccccc1F (stereo not drawn), COc1cc(NC(=O)C2CC(=O)NC3=C2C(=O)CC(C)(C)C3)c(OC)cc1Cl (stereo not drawn), Cn1c(C(=O)NCc2cccs2)cc2c(=O)n(C)c3ccccc3c21, COC(C(=O)Nc1ccnn1C1CCN(Cc2ccc(C)o2)CC1)c1ccccc1 (stereo not drawn), O=C(c1n[nH]c2ccccc12)N1CCOCC1, O=C(CSc1cccc[n+]1[O-])Nc1ccccc1C(F)(F)F, C/C(Cn1nnc([N+](=O)[O-])n1)=N\NC(=O)c1ccc(O)cc1O, CC1CCCCN1S(=O)(=O)c1ccc(NC(=O)c2ccco2)cc1 (stereo not drawn), CCn1c(C)nc2cc(C(=O)N/N=C/c3ccc(OC)c(O)c3)ccc21, COc1cccc(C2C(C(=O)OC(C)C)=C(C)Nc3ncnn32)c1 (stereo not drawn), CCN(CC)S(=O)(=O)c1ccc(=O)n(CC(=O)N2Cc3ccccc3CC2C(N)=O)c1 (stereo not drawn), CC(Sc1nc2ccccc2c(=O)n1C)C(=O)NC1CCCCC1C (stereo not drawn), Cc1nn(Cc2ccccc2Cl)c(C)c1NC(=O)c1ccn(C)n1, Cn1c(=O)oc2cc(S(=O)(=O)NCCN3CCCCCC3)ccc21, CC(C)Sc1nc2c(c(=O)[nH]c(=O)n2C)n1CCc1ccccc1, CCn1c(SCC(=O)Nc2ccc(OC)cc2)nc2c1c(=O)n(C)c(=O)n2C, CCOCCOc1nc2c(c(=O)n(C)c(=O)n2C)n1Cc1ccc(C)cc1, CN(C)c1nc(NCc2ccccc2)nc(SCC(N)=O)n1, O=C(CN1CCN(c2ccccc2)CC1)N1N=CCC1c1ccccc1 (stereo not drawn), Cc1nc2ccccc2c(=O)n1CCCO, Cn1c(-c2ccccc2)cnc1N, Cc1c(OCC(=O)NCCCN2CCOCC2)ccc2c1oc(=O)c1ccccc12, CC(Sc1ccsc1[N+](=O)[O-])C(=O)N1CCN(c2ccccn2)CC1 (stereo not drawn), N#Cc1ccccc1S(=O)(=O)N1CCN(CC(=O)Nc2ccnn2C2CCCC2)CC1, CCN(CC)C(=O)CSc1nc2ccccc2o1, COC(=O)c1ccc(C2CC(=O)Nc3cc(OC)c(OC)cc32)cc1 (stereo not drawn), Cc1ccc(S(=O)(=O)N2CCOCC2)cc1NC(=O)c1cc2ccccc2oc1=O, Cc1ccc(NC(=O)/C(=C/c2cccc([N+](=O)[O-])c2)NC(=O)C2CCCCC2)c(C)c1, COc1ccc(CN2CSC(=S)N(Cc3ccccc3)C2)cc1, Nc1cc(N)nc(SCc2ccc(Cl)cc2)n1, O=C(CCCCCNC(=O)c1ccccc1)C[N+](=O)[O-], COCCCNc1nc2c(c(=O)[nH]c(=O)n2C)n1CC(O)COc1cccc(C)c1 (stereo not drawn), COc1ccc(NC(=O)c2ccc(Oc3ncccn3)cc2)cc1, Cn1c(N)c(C(=O)COC(=O)CCCN2C(=O)c3ccccc3C2=O)c(=O)n(C)c1=O, O=C(CN1CCN(c2ccccc2F)CC1)NC(=O)NCc1ccccc1, COc1ccc(-c2cc(C(F)(F)F)c3c(n2)sc2c(O)cc(=O)[nH]c23)c(OC)c1, Nc1ccccc1S(=O)(=O)NC1=NCCCCC1, CC(C)(C)OC(=O)NCC(=O)N1CCC(C(=O)O)CC1, O=C(NCc1ccccc1)c1nc[nH]c1C(=O)N1CCN(c2ccccc2)CC1, CC1CCN(C(=O)c2[nH]cnc2C(=O)N[C@@H](C)C(=O)OC(C)(C)C)CC1, CC(=O)Nc1ccc(NS(=O)(=O)c2ccc3ccccc3c2)cc1, CCc1ccc(N2CC34C=CC(O3)C(C(=O)OC(C)C)C4C2=O)cc1 (stereo not drawn), COc1ccc(N=Cc2nc(-c3ccccc3)oc2OC(=O)c2ccccc2)cc1, COC(=O)c1c(NC(=O)C(=O)NCCCN2CCOCC2)sc2c1CCCC2, Cc1nn2c(SCC(=O)c3cccs3)cc(C(C)(C)C)nc2c1-c1ccccc1, O=C(O)c1ccc(NS(=O)(=O)c2cc(C(=O)O)ccc2Br)cc1, CC(C)(C)c1ccc(C(=O)n2cnc3ccccc32)cc1, Cc1ccc(CNC(=O)C2CCCN2C(=O)Nc2ccccc2)cc1 (stereo not drawn), O=C(O)C1CCCCN1S(=O)(=O)c1ccc(Cl)s1 (stereo not drawn), Cc1ccc(-n2nnnc2-c2cnc3cc4c(cc3c2C)OCO4)cc1, Cc1ccc2nc(NNC(=O)c3ccc(S(=O)(=O)N4CCc5ccccc5C4)cc3)sc2c1, O=C(CSc1nnc(-c2ccccc2)n1C1CCCCC1)N1CCCC1, Cc1ccnc(NS(=O)(=O)c2ccc(NS(=O)(=O)c3ccccc3)cc2)n1, O=C(CN(Cc1ccco1)C(=O)c1ccccc1F)Nc1ccccc1C(F)(F)F, CCc1cccc2c1NC(=O)C2(O)N1CCCC(C)C1 (stereo not drawn), COc1cccc(C(=O)Nc2cc([N+](=O)[O-])ccc2N2CCN(C)CC2)c1, CS(=O)(=O)N(CC(=O)NC1CCCC1)c1cccc(F)c1, Cc1cccc(NC(=O)CN(c2ccc(F)cc2)S(C)(=O)=O)c1, COC(CN(C)C(=O)C1CCCN(S(=O)(=O)c2ccc3c(c2)oc(=O)n3C)C1)OC (stereo not drawn), CCOC(=O)c1c(NC(NC(C)=O)C(Cl)(Cl)Cl)sc(C(C)=O)c1C (stereo not drawn), CC(C)(CO)[C@@H](O)C(=O)NCCC(=O)O

— PubChem BioAssay AID504941 (Broad Institute, 2011)
